Screens: PubChem, several laboratories
A selection: hits, their analogues and other compounds. The true share with any hit is near 2.7%.
KKLEB tox: counter-screen for CF NF-kB inhibitors: cytotoxicity; KKLEB CF airway cells viability, ATPlite luminescence, overnight; stronger effect = lower value; cells stimulated with P. aeruginosa culture filtrate; activity change (cytotoxicity), % at 5 µM; 360,000 tested, 0.36% active; AID 602141;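 active = corrected activity change at or below -50% at 5 µM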
TRPM1 prom inh: MITF TRPM1 promoter inhibition in SK-MEL-5 cells | SK-MEL-5 TRPM1 promoter luciferase, 24 h | inhibition, % at 12.5 µM | 330,000 tested, 0.83% active | AID 488899;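 active = mean inhibition across replicates of 60% or more, whatever share of single replicates reaches that level; inconclusive = some that reach 60%, reason not given; inactive = mean inhibition across replicates below 60%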
Peg3 prom inh: Peg3 promoter activity inhibition; HeLa PEG-Prom luciferase reporter, luminescence, overnight; inhibition, % at 20 µM; 360,000 tested, 1.7% active; AID 588405;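 active = inhibition of at least 50% at 20 µM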
HIF-2a inh: inhibitors of HIF-2a. 786-0 RCC cells HIF-2a reporter, luciferase luminescence, overnight. inhibition, % at 18.8 µM. 360,000 tested, 0.72% active. AID 624352;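 active = inhibition of the luminescence signal of 40% or more relative to plate controls, in a single-dose primary screen at 18.75 µM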
Shn3 inh set2: inhibitors of Schnurri-3 3'UTR reporter in osteoblasts; Clone20 osteoblast Shn3 3'UTR firefly luciferase, 24 h; inhibition, % at 12.5 µM; 360,000 tested, 0.52% active;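 active = mean inhibition of at least 75% with every replicate also reaching 75%; inconclusive = mean inhibition at least 75% but some replicate below; inactive = mean inhibition below 75%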;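 note: 0% = median of neutral control wells and 100% = pilot-screen positive control compound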
CF NFkB block: cystic fibrosis NF-kB activation inhibition; KKLEB NF-kB-GFP reporter, PAF-induced, GFP fluorescence overnight; inhibition, % at 5 µM; 360,000 tested, 0.86% active; AID 588850;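 active = at least 50% inhibition at 5 µM, scaled per plate between neutral and stimulator controls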;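 note: PAF is a Pseudomonas aeruginosa culture filtrate used as stimulus; plate controls were PAF-stimulated DMSO wells for no effect and unstimulated DMSO wells for full effect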
An asterisk follows results filed as active; ? = inconclusive; / = no result shown.

SMILES	KKLEB tox	TRPM1 prom inh	Peg3 prom inh	HIF-2a inh	Shn3 inh set2	CF NFkB block
Cc1ccc2nc(NNC(=O)c3ccc(S(=O)(=O)N4CCc5ccccc5C4)cc3)sc2c1	-14.3	77.8*	44.2	18.2	93.6*	15.7
COc1ccc2[nH]c(=O)c(CN(CC3CCCO3)C(=S)Nc3ccccc3)cc2c1 (stereo unspecified)	7.7	5.2	27.7	10.4	21.6	-3.9
COc1ccc2nc(NC(=O)C3CCN(S(=O)(=O)c4cccc5nsnc45)CC3)sc2c1	-5.8	73.9*	81.3*	18.3	57.6	44.4
C/C(=N\NC(=O)c1cc(C)nc2ccccc12)c1ccncc1	3.8	-0.6	-0.3	12.2	5.8	-8.5
O=C(/C=C/Nc1cccc(F)c1)c1ccco1	-1.8	-83.5	-275.3	-252.0	-80.9	-3.4
CCOC(=O)C[C@@H]1OC[C@H](C(C)C)N1S(=O)(=O)c1ccc(C)cc1	/	/	/	-1.4	/	/
O=C(c1cccc(S(=O)(=O)N2CCN(c3ccc(F)cc3)CC2)c1)N1CCCC(C(F)(F)F)C1 (stereo unspecified)	3.3	21.4	7.1	9.8	91.9*	-17.9
CN(C)c1ccc(C2/C(=C(/O)c3ccc(Br)cc3)C(=O)C(=O)N2C)cc1 (stereo unspecified)	0.6	9.4	15.7	49.0*	24.8	-5.0
CCc1ccc(-c2nc(CSCC(=O)N3CCN(c4ccccn4)CC3)c(C)o2)cc1	10.4	64.1*	44.7	57.7*	18.5	-21.9
COc1ccc(-c2c[n+]3c(n2-c2ccc(C)cc2)CCCCC3)cc1	0.6	50.7	6.6	3.1	/	1.7
Cc1ccc2ccccc2c1C(O)c1ncc(-c2ccccc2)[nH]1 (stereo unspecified)	-0.6	/	-0.1	19.1	-23.6	-12.3
COc1ccc(NC(=O)C(c2ccccc2F)n2c(=O)c(-c3cc4ccccc4[nH]3)nc3ccccc32)cc1 (stereo unspecified)	/	/	/	-32.4	/	/
CCOc1ccc(-c2cc(C(=O)N3CCN(c4ccccn4)CC3)c3ccccc3n2)cc1	-68.0*	-14.4	-56.6	-286.1	-33.9	1.8
CCCCCCNC(=O)c1cn(CC)c2cc(N3CCN(C)CC3)c(F)cc2c1=O	-12.1	15.9	53.8*	21.9	16.8	4.4
c1ccc(NN=C(c2ccccc2)c2cccs2)cc1	-2.6	/	-10.7	-23.2	7.3	-22.3
CCC1(c2ccccc2)ON(c2c(Br)cccc2Br)C1=O (stereo unspecified)	6.7	23.3	73.0*	32.6	-26.1	23.5
COC(=O)/C=C\C(C#N)(C#N)N=Cc1ccc(OC)cc1	-13.4	2.6	104.9*	-12.3	4.0	9.1
COC(=O)c1ccc2nc(-c3ccc(OC)c(OC)c3)c(Cc3cccc(F)c3)n2c1	/	/	/	-3.0	/	/
CC1(C)CC(=O)C(C=Nc2ccc(C(=O)c3ccccc3)cc2N=CC2=C(O)CC(C)(C)CC2=O)=C(O)C1	-58.7*	7.3	-14.3	-5.6	0.5	52.0*
Cc1ccc(NC(=O)c2ncn(CCCNCCCN3CCCC3=O)n2)cc1C	1.9	13.7	-4.0	4.1	-9.0	-8.9
Cc1ccc(S(=O)(=O)CC2CSc3nc4ccccc4n32)cc1 (stereo unspecified)	14.0	12.8	13.6	1.1	90.2*	-1.7
O=C(Nc1ccc(F)c(Cl)c1)C1Cc2c(-c3cccc(F)c3)ccnc2O1 (stereo unspecified)	4.3	/	30.1	-11.7	22.4	-34.8
C/C(=N\NC(=O)C1(C)CC1(Br)Br)c1cccc(NC(=O)c2ccc(C)o2)c1 (stereo unspecified)	0.5	5.7	62.0*	-60.2	0.8	6.9
NC(Cc1ccccc1)c1csc(Nc2ccc(C(F)(F)F)cn2)n1 (stereo unspecified)	3.1	/	99.9*	4.6	21.1	0.7
CC/C(=N/Nc1ccccc1)c1cnnc(-c2ccccc2)n1	-51.1*	14.7	18.0	5.6	3.1	42.4
CC(C)C[C@H]1CN=C(N(C)C)N1CC1CCCCCC1	13.4	12.1	-9.3	-6.6	86.9*	-1.9
O=C(CN1CCN(S(=O)(=O)c2ccc(Br)cc2)CC1)N/N=C/c1ccc(Cl)c([N+](=O)[O-])c1	4.3	11.7	92.7*	23.2	9.6	4.5
CCOC(=O)[C@]12CCCC=C1N(Cc1ccccc1)C(=O)[C@H](CC(=O)NCCCN1CCCC1=O)C2	/	/	/	18.3	/	/
